# Data published in PubChem BioAssay (EPA / NIEHS).
# A structure can be active in one record and inactive in another. The source made the active and inactive calls. The calls were made as follows: active = hit-call score of the fitted dose curve at least 0.9, where 1 is the maximum; inactive = score below 0.9.
# Assay: CEETOX_H295R_11DCORT: CeeTox H295R High-throughput Steroidogenesis Assay for 11-Deoxycortisol (11DCORT) (AID 2283432);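 as to AC50: 11-deoxycortisol secreted into the medium measured by LC-MS/MS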
# Details: actives raise or lower the signal
# Description: CEETOX_H295R is a cell-based, multiplexed-readout assay that uses H295R, a human adrenal gland cell line, with measurements taken at 48 hours after chemical dosing in a 96-well plate.CEETOX_H295R_11DCORT is one of 23 assay component(s) measured or calculated from the CEETOX_H295R assay. It is designed to make measurements of hormone induction, a form of inducible reporter, as detected with absorbance signals by HPLC-MS-MS technology.Data from the assay component CEETOX_H295R_11DCORT was analyzed into 1 assay endpoint. This assay endpoint, CEETOX_H295R_11DCORT, was analyzed with bidirectional fitting relative to DMSO as the negative control and baseline of activity. Using a type of inducible reporter, gain or loss-of-signal activity using HPLC-MS-MS was used to understand synthesis of 11-Deoxycortisol in H295R cell line at 48hr of chemical exposure. To generalize the intended target to other relatable targets, this assay endpoint is annotated to the steroid hormone intended target family, where the subfamily is glucocorticoids.
# Cell culture and media preparation procedures were conducted in accordance with OECD Test No. 456 guidelines, with minor modifications. H295R cells (ATCC CRL-2128) were expanded for 5 passages and frozen in batches in liquid nitrogen. Prior to the steroidogenesis assay, H295R cells were thawed and passed at least 4 times. The maximum passage was 10. Cells were maintained in a 1:1 mixture of DMEM/F12 supplemented with 5ml/L ITS+ Premix (BD Bioscience) and 12.5 ml/L Nu-Serum (BD Bioscience). After seeding cells into 96-well plates at 50-60% confluency, cells were allowed to adhere overnight. Prior to chemical testing, culture medium was replaced with 175 uL medium containing 10 uM forskolin to stimulate steroidogenesis for 48 hours. Following prestimulation, forskolin medium was replaced with medium containing test chemical solubilized in DMSO (ensuring a final concentration of 0.1% DMSO). Test chemicals were incubated for 48 hours, then the medium was removed and split into 2 vials containing approximately 75uL each, and stored at -80 C prior to hormone analysis. For steroid quantification, media samples were shipped to OpAns, LLC (Durham, NC) on dry ice, and samples were thawed to room temperature prior to liquid-liquid extraction. Steroid hormones were extracted from media samples using methyl tertbutyl ether (MTBE). An extra derivatization with dansyl chloride was included for estrogen (estrone and estradiol) detection only. Steroid hormones were separated by HPLC, eluted using a reverse phase C18 gradient with electrospray positive ionization, followed by quantification by tandem mass spectrometry (MS/MS). Data were acquired on a MassHunter Workstation Acquisition version B03.01 (Agilent Technologies, Inc.) and processed using MassHunter Quantitative Analysis for QQQ. Accuracy was determined for each hormone analyte from 3 standards to determine upper and lower limits of quantification (ULOQ and LLOQ, respectively) using a 7-point standard curve. Precision and accuracy of the extraction and quantification methods were calculated as the percent relative standard deviation (%RSD) of the spiked standards and percent spiked standard recovered, respectively. The goal was to achieve 100% accuracy (i.e., recover all spiked-in standard at quantification with minimal loss during run time) and good precision (i.e., have %RSD <15% to ensure reproducibility). Test medium was removed following chemical exposure, and cell viability was evaluated in the same wells by MTT. MTT procedures were as follows: after removal of test medium, 500 uL of 0.5 mg/ml of 3-[4,5-dimethylthiazol-2-y]2,5-diphenyltetrazoliumbromide solution was added to the cells. Following a 4-hour incubation at 37 C and 5% CO2 to allow formazan-crystal formation, the MTT solution was removed and blue formazan salt crystals were solubilized using 500uL anhydrous isopropanol with shaking for 20 minutes. […]
Compound,AC50,outcome
C#C[C@]1(O)CC[C@H]2[C@@H]3CCc4cc(O)ccc4[C@H]3CC[C@@]21C,0.364 µM (active),
CC(C)(C)c1cccc(O)c1,,inactive
CC/C(=C(\c1ccccc1)c1ccc(OCCN(C)C)cc1)c1ccccc1,0.136 µM (active),inactive
CC(=O)c1ccc2ccccc2c1,,inactive
CCCCCCCCCCCCN1CCOCC1,0.559 µM (active),
c1ccc(OCCOc2ccccc2)cc1,,inactive
CC(=N[Si](C)(C)C)O[Si](C)(C)C,,inactive
O=C(OCc1ccccc1)c1ccccc1O,,inactive
CCCc1ccc(O)cc1,,inactive
c1coc(CNc2ncnc3nc[nH]c23)c1,,inactive
CCCCCC(=O)O[C@]1(C(C)=O)CC[C@H]2[C@@H]3CCC4=CC(=O)CC[C@]4(C)[C@H]3CC[C@@]21C,13.3 µM (active),
O=C(c1ccc(OCCN2CCCCC2)cc1)c1c(-c2ccc(O)cc2)sc2cc(O)ccc12,,inactive
OCCCO,,inactive
C[C@]12CC[C@@H]3c4ccc(O)cc4CC[C@H]3[C@@H]1CC[C@@H]2O,4.37 µM (active),
COc1ccc2[nH]cc(CCNC(C)=O)c2c1,44.5 µM (active),
CC=CC(=O)C1=C(C)C=CCC1(C)C,,inactive
O=c1cc(-c2ccc(O)cc2)oc2cc(O)cc(O)c12,8.73 µM (active),
